Drawing on PubChem BioAssay (EPA / NIEHS), this text covers outcome and AC50 for eight compounds.

Active and inactive are the calls of the source. Rule for the calls: active = hit-call score of the fitted dose curve at least 0.9, where 1 is the maximum; inactive = score below 0.9.

A short description of assay [1]: ATG_GLI_CIS: Attagene CIS-FACTORIAL HepG2 Assay for human Zinc Finger Protein GLI1 (AID 2282945). Conditions: HepG2, Attagene cis-factorial reporter mRNA, GLI element; actives raise or lower the signal. A digest of the protocol: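 Bidirectional curve fits relative to DMSO, using reporter mRNA levels from RT-PCR plus capillary electrophoresis. Cells were HepG2 transiently carrying cis-regulated reporter constructs, harvested 24 h after dosing.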

A short description of assay [2]: ATG_GRE_CIS: Attagene CIS-FACTORIAL HepG2 Assay for human Glucocorticoid Response Elements (GRE) (AID 2282947). Conditions: HepG2 GRE cis-reporter, Attagene multiplex mRNA; actives raise or lower the signal. Summed up:
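Multiplexed cis-reporter mRNA induction, HepG2, 24 h post-dose. RT-PCR, FAM-labelled, HpaI-digested amplicons by CE. Bidirectional fit vs DMSO.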

Assay [3] in a line: ATG_ISRE_CIS: Attagene CIS-FACTORIAL HepG2 Assay for human Interferon Regulatory Factor 1 (IRF1) binding to an Interferon-Stimulated Response Element (ISRE) (AID 2282948). The following applies: HepG2 ISRE cis-reporter (Attagene), mRNA transcription readout; actives raise or lower the signal. Summed up:
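Signal reflects induction or loss of ISRE-linked reporter mRNA in transiently transfected HepG2 cells after a 24 h treatment, detected by fluorescent RT-PCR fragments on capillary electrophoresis and normalised to DMSO.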

The nature of assay [4]: ATG_M_32_CIS: Attagene CIS-FACTORIAL HepG2 Assay for M32 Transcription Factor (Internal Marker) (AID 2282949).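 Note: background control marker of the multiplexed CIS panel rather than a real target.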 Conditions: HepG2 Attagene cis-factorial M32 reporter, mRNA; actives raise or lower the signal. A digest of the protocol: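 Transient MRTU transfection of HepG2; 24 h compound treatment; TriZol RNA, oligo(dT) RT, reporter PCR, 6-FAM primer extension, HpaI cut, CE. Gain/loss of signal vs DMSO.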

Assay [5] in a line: ATG_M_06_CIS: Attagene CIS-FACTORIAL HepG2 Assay for M06 Transcription Factor (Internal Marker) (AID 2282950). The following applies: HepG2 Attagene CIS-FACTORIAL M06 internal marker reporter; actives raise or lower the signal. A digest of the protocol:
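Cells (HepG2, transiently carrying cis-driven reporter units) receive chemical for 24 h before RNA isolation. Reporter cDNA is PCR-amplified, FAM-labelled by primer extension, HpaI-digested and sized on a capillary analyser.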

In assay [6] the target is Hypoxia-inducible factor 1-alpha (Homo sapiens) (UniProt Q16665). The assay can be described thus: ATG_HIF1a_CIS: Attagene CIS-FACTORIAL HepG2 Assay for human Hypoxia Inducible Factor 1 (HIF1A) (AID 2282951). Conditions: HepG2 Attagene cis-factorial HIF1a reporter transcription; actives raise or lower the signal. A digest of the protocol:
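HepG2 cells transiently transfected with multiplexed cis-promoter reporter units; reporter mRNA read 24 h after dosing by RT-PCR, 6-FAM primer-extension labelling, HpaI digestion and capillary electrophoresis. Bidirectional fit versus DMSO baseline.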

The target of assay [7] is Hepatocyte nuclear factor 6 (Homo sapiens) (UniProt Q9UBC0). The assay can be described thus: ATG_HNF6_CIS: Attagene CIS-FACTORIAL HepG2 Assay for human Hepatocyte Nuclear Factor 6 (HNF6) (AID 2282952). The following applies: HepG2 Attagene cis-factorial HNF6 reporter transcription; actives raise or lower the signal. Summed up: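 Readout: fluorescent reporter-transcript fragments resolved by capillary electrophoresis after RT-PCR, reflecting endogenous factor activity in transfected HepG2. Exposure 24 h. Gain or loss of signal fitted bidirectionally against DMSO.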
Hepatocyte nuclear factor 6 (Homo sapiens), sequence (Q9UBC0 whole entry, looked up, the tested form may be a part): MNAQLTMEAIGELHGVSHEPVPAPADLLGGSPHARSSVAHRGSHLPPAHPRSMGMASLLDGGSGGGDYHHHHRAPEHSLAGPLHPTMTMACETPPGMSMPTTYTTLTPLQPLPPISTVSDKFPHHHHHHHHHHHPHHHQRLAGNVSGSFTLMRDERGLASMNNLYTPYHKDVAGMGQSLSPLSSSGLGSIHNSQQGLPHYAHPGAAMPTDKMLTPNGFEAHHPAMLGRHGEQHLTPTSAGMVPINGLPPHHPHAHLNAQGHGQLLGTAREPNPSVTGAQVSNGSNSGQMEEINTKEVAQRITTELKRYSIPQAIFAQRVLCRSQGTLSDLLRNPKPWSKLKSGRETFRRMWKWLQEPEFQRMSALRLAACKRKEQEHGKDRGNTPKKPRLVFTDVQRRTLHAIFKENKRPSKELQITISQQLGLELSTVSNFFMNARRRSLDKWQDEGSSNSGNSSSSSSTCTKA

The target of assay [8] is Heat shock factor protein 1 (Homo sapiens) (UniProt Q00613). The experiment in a line: ATG_HSE_CIS: Attagene CIS-FACTORIAL HepG2 Assay for human Heat Shock Transcription Factor 1 (HSE) (AID 2282953). The following applies: HepG2 HSE cis-reporter, Attagene RNA transcription; actives raise or lower the signal. Summed up:
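Liver-derived HepG2 cells carry transiently introduced multiple reporter units governed by cis promoters. Reporter RNA measured 24 h post-dose through reverse transcription, PCR amplification, fluorescent labelling and capillary electrophoresis, normalised to DMSO.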

A short description of assay [9]: ATG_MRE_CIS: Attagene CIS-FACTORIAL HepG2 Assay for human Metal Responsive Element (MRE) (AID 2282954). The following applies: HepG2 MRE cis-reporter transcription, Attagene multiplex; actives raise or lower the signal. A digest of the protocol: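 Multiplexed cis-reporter assay in human HepG2 liver cells, 24 h incubation with test chemical. Reporter transcripts measured by RT-PCR and capillary electrophoresis; values from bidirectional curve fitting versus DMSO.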

Assay [10] in a line: ATG_PBREM_CIS: Attagene CIS-FACTORIAL HepG2 Assay for human Phenobarbital-responsive Enhancer Module (PBREM) (AID 2282955). The following applies: HepG2 PBREM cis-reporter, Attagene multiplexed transcription; actives raise or lower the signal. Summed up: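 HepG2 cells transiently transfected with multiple cis-regulated reporter transcription units; endogenous factor activity at the PBREM element measured as reporter mRNA 24 h after dosing, via RT-PCR and capillary electrophoresis of fluorescent fragments; bidirectional fitting versus DMSO.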

In assay [11] the target is Paired box protein Pax-6 (Homo sapiens) (UniProt P26367). The experiment in a line: ATG_Pax6_CIS: Attagene CIS-FACTORIAL HepG2 Assay for human Paired Box 6 (PAX6) (AID 2282956). The following applies: HepG2 CIS-FACTORIAL PAX6 reporter transcription, RNA readout; actives raise or lower the signal. A digest of the protocol:
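Values derive from bidirectional curve fitting of reporter mRNA signal relative to DMSO. HepG2 cells bearing transfected cis-regulated MRTUs were exposed for 24 h; transcripts were read by RT-PCR and capillary electrophoresis.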

The nature of assay [12]: ATG_PXRE_CIS: Attagene CIS-FACTORIAL HepG2 Assay for human Pregnane X Receptor Element (PXRE) (AID 2282957). Conditions: HepG2 Attagene CIS-FACTORIAL PXRE reporter, mRNA; actives raise or lower the signal. A digest of the protocol:
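Read-out: fluorescence of reporter-specific RT-PCR products resolved by capillary electrophoresis, fitted bidirectionally relative to DMSO. Human HepG2 liver cells carried transfected cis-promoter reporter units and were exposed to chemicals for 24 h.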

Assay [13] is described as follows: ATG_PPRE_CIS: Attagene CIS-FACTORIAL HepG2 Assay for human Peroxisome Proliferator-activated Response Element (PPRE) (AID 2282958). The following applies: HepG2 PPRE cis-element reporter, Attagene transcription factor profiling; actives raise or lower the signal. Summed up: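 HepG2 cells transiently transfected with multiplexed cis-element reporter units measure endogenous transcription factor activity. After 24 h compound exposure, reporter mRNA is quantified by RT-PCR, 6-FAM labeling, HpaI digestion and capillary electrophoresis; bidirectional fits are made against DMSO baseline.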

The nature of assay [14]: ATG_RORE_CIS: Attagene CIS-FACTORIAL HepG2 Assay for human RAR-related Orphan Receptor Element (RORE) (AID 2282959). Conditions: HepG2 Attagene cis-factorial RORE reporter, mRNA; actives raise or lower the signal. A digest of the protocol:
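HepG2 cells transiently transfected with multiple cis-element reporter transcription units, exposed to chemical for 24 h. Reporter mRNA quantified by RT-PCR, 6-FAM primer-extension labeling, HpaI digestion and capillary electrophoresis; bidirectional fit versus DMSO baseline.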

Assay [15] in a line: ATG_Sox_CIS: Attagene CIS-FACTORIAL HepG2 Assay for human SRY-box transcription factor (SOX) (AID 2282960). The following applies: HepG2 Attagene cis-factorial SOX reporter, mRNA; actives raise or lower the signal. Summed up:
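HepG2 cells transiently transfected with cis-element-driven multiple reporter transcription units, dosed 24 h; reporter mRNA measured by RT-PCR, FAM labelling, HpaI digestion and capillary electrophoresis. Bidirectional fit versus DMSO baseline.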

Assay [16] has as its target Transcription factor Sp1 (Homo sapiens) (UniProt P08047). The experiment in a line: ATG_Sp1_CIS: Attagene CIS-FACTORIAL HepG2 Assay for human Specificity Protein 1 (Sp1) (AID 2282961). The following applies: HepG2 Sp1 cis-reporter transcription, actives raise or lower the signal. A digest of the protocol: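 HepG2 cells transiently transfected with multiple reporter transcription units driven by cis-regulatory elements; Sp1-responsive reporter mRNA measured 24 h after dosing by RT-PCR and capillary electrophoresis fluorescence, fitted bidirectionally against DMSO baseline.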

Assay [17] in a line: ATG_SREBP_CIS: Attagene CIS-FACTORIAL HepG2 Assay for human Sterol Regulatory Element Binding (SREBP) (AID 2282962). Conditions: HepG2 Attagene cis-factorial SREBP reporter, mRNA; actives raise or lower the signal. Summed up:
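Values derive from bidirectional curve fitting with DMSO as baseline. The underlying measurement is reporter mRNA from cis-element-regulated units in transiently transfected HepG2, quantified by RT-PCR and capillary electrophoresis after 24 h exposure.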

The target in assay [18] is Signal transducer and activator of transcription 3 (Homo sapiens) (UniProt P40763). The assay can be described thus: ATG_STAT3_CIS: Attagene CIS-FACTORIAL HepG2 Assay for human Signal Transducer and Activator of Transcription 3 (STAT3) (AID 2282963). The following applies: HepG2, Attagene cis-factorial STAT3 reporter transcription; actives raise or lower the signal. A digest of the protocol: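 Cis-factorial format: endogenous transcription factors in HepG2 drive transfected reporter units. After 24 h treatment, reporter RNA was reverse-transcribed, amplified, FAM-labelled and HpaI-digested before CE analysis; activity scored in both directions against DMSO.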
Signal transducer and activator of transcription 3 (Homo sapiens), sequence (P40763 whole entry, looked up): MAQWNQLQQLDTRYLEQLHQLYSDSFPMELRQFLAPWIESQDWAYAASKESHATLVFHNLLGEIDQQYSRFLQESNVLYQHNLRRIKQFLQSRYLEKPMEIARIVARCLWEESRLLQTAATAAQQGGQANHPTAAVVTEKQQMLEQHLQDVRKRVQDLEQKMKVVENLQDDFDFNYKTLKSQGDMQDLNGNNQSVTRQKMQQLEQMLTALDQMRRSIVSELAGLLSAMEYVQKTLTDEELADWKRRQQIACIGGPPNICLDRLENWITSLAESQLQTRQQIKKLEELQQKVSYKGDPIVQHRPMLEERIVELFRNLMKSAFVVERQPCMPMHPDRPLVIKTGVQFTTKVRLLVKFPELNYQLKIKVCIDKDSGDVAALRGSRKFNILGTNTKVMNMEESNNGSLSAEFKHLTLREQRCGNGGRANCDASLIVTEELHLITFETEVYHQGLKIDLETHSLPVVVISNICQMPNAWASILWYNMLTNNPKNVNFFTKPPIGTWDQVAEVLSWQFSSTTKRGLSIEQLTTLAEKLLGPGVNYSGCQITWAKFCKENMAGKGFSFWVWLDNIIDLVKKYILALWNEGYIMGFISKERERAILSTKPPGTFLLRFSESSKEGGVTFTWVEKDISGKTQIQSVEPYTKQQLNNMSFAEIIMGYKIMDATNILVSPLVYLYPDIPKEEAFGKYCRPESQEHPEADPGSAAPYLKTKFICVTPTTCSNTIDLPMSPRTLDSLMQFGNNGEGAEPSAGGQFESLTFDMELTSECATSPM

Assay [19] is described as follows: ATG_TA_CIS: Attagene CIS-FACTORIAL HepG2 Assay for human TA Basal Promoter (AID 2282964). The following applies: HepG2 Attagene CIS-factorial TA basal promoter reporter; actives raise or lower the signal. Summed up:
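Background internal-marker endpoint from a 52-component HepG2 cis-reporter panel. Cells treated 24 h; reporter transcripts quantified via RT-PCR and CE fluorescence against DMSO baseline.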

Assay [20] deals with Bile acid receptor (Homo sapiens) (UniProt Q96RI1). The experiment in a line: ATG_IR1_CIS: Attagene CIS-FACTORIAL HepG2 Assay for human Nuclear Receptor Subfamily 1 Group H Member 4 (NR1H4), IR1 submotif (AID 2282946). The following applies: IR1 reporter transcription, actives raise or lower the signal. Summed up: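 HepG2 cells transiently transfected with multiplexed cis-element reporter units read endogenous transcription factor activity. After 24 h compound exposure, reporter mRNA was quantified by RT-PCR, fluorescent labelling, HpaI digestion and capillary electrophoresis; bidirectional fitting versus DMSO baseline.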
Bile acid receptor (Homo sapiens), sequence (Q96RI1 whole entry, looked up): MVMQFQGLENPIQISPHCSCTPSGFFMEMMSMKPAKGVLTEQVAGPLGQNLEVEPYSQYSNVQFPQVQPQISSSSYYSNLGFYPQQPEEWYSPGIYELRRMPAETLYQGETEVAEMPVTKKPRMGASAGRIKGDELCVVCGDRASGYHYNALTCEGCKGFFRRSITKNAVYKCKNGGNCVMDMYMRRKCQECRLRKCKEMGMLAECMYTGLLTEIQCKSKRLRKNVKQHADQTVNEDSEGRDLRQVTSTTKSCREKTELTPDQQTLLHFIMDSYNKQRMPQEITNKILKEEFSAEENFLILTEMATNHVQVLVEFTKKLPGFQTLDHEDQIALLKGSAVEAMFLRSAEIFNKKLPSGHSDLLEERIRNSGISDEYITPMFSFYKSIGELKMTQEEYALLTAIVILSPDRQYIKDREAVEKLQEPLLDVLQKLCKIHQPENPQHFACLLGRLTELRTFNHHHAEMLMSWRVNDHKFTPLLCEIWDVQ

Heat shock factor protein 1 (Homo sapiens), sequence (Q00613 whole entry, looked up): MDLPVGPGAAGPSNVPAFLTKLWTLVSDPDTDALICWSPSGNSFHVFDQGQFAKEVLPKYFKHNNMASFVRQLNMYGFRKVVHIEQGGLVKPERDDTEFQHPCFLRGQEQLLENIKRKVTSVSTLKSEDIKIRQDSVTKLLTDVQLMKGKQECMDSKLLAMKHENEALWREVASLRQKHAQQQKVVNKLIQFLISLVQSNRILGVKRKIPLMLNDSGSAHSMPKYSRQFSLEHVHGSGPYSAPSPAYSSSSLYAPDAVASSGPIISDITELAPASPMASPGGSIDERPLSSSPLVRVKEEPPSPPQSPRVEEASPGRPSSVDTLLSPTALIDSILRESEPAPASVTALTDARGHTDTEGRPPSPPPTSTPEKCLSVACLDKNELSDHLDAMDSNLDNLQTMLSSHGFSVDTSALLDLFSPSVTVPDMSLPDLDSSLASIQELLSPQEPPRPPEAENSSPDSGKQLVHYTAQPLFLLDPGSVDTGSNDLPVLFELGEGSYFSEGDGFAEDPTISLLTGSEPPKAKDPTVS
Paired box protein Pax-6 (Homo sapiens), sequence (P26367 whole entry, looked up): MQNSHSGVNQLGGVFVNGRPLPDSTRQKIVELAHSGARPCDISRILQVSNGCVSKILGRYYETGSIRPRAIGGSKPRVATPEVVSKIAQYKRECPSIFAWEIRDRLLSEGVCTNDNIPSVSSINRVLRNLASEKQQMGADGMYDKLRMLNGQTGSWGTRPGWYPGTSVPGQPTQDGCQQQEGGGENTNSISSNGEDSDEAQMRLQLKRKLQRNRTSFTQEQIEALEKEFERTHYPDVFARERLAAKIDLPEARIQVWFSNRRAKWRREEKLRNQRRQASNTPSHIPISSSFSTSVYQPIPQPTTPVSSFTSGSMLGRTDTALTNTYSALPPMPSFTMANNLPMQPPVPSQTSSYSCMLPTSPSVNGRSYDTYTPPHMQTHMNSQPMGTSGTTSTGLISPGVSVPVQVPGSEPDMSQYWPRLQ
Hypoxia-inducible factor 1-alpha (Homo sapiens), sequence (Q16665 whole entry, looked up): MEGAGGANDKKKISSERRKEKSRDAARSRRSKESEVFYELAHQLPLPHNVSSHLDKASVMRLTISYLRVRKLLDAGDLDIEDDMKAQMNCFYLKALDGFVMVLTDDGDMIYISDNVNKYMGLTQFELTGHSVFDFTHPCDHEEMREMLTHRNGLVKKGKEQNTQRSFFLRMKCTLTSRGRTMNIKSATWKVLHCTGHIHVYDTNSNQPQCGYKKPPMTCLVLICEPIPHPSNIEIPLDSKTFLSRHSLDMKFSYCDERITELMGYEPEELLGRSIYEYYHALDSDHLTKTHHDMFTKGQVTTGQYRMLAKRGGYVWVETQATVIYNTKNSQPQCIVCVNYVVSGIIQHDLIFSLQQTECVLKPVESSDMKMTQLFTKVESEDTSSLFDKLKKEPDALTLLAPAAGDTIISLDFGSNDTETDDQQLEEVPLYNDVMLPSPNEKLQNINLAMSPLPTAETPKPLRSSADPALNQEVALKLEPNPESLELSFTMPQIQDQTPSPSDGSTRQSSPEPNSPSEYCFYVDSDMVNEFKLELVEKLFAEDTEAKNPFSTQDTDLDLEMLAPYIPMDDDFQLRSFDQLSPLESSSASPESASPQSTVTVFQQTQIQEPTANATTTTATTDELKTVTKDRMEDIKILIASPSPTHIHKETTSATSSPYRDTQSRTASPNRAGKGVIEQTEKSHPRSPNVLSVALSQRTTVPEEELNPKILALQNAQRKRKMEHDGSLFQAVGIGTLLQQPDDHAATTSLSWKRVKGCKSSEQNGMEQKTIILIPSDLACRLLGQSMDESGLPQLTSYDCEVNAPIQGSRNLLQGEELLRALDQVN
Transcription factor Sp1 (Homo sapiens), sequence (P08047 whole entry, looked up): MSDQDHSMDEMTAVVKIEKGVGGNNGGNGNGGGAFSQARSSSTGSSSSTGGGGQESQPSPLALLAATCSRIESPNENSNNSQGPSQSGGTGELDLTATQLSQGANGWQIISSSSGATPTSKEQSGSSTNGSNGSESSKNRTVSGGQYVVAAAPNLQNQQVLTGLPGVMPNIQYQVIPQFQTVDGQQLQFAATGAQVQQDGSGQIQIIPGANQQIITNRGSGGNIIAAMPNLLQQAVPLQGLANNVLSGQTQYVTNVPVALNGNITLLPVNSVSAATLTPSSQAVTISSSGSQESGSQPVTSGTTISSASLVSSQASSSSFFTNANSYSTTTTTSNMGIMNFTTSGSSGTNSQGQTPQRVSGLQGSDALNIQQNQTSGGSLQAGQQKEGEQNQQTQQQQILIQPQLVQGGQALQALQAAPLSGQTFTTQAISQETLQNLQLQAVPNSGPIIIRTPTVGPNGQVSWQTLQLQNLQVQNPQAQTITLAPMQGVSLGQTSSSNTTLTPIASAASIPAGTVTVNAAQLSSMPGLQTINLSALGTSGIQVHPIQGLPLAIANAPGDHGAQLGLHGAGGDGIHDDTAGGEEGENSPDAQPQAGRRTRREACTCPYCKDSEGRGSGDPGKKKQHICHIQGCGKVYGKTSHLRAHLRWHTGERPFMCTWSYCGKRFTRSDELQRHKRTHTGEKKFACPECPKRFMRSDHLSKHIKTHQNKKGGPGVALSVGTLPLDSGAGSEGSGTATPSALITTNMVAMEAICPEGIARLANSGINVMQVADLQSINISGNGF

`CCCCC(CC)COCCO` (stereo not drawn): the result in assay [1], in [2], in [3], in assay [4], in assay [5] and in [6] was inactive. Further, the compound was classed as inactive in [7], in [8], in assay [9], in [10], in assay [11] and in [12]. Also, the outcome in [13], in [14], in [15], in assay [16], in assay [17] and in [18] was inactive. Further, the compound was called inactive in [19].

Consider `CCn1cc(C(=O)O)c(=O)c2ccc(C)nc21`, for which the compound was classed as inactive in [1], in assay [20], in [3], in assay [4], in assay [5] and in [8]. The compound was classed as inactive in assay [9], in assay [11], in assay [12], in assay [13], in assay [14] and in [15]. Moreover, the call in assay [16], in assay [17], in assay [18] and in assay [19] was inactive.

With `O=C(O)C1=NN(c2ccc(S(=O)(=O)O)cc2)C(=O)C1`, the compound was classed as inactive in assay [1], in assay [2], in assay [3], in assay [4], in [5] and in assay [6]. Moreover, the compound was called inactive in [7], in [8], in [9], in assay [11], in assay [14] and in assay [15]. Further, the compound was called inactive in [16], in assay [17], in assay [18] and in assay [19]. For the same compound, the AC50 in [12] was 45.8 µM (active).

Regarding `CC(=O)c1ccc(C)cc1`, the call in assay [1], in assay [2], in [3], in [4], in [5] and in assay [6] was inactive. In addition, the result in [7], in assay [8], in [9], in assay [10], in [11] and in assay [12] was inactive. Further, the result in [13], in assay [14], in assay [15], in assay [16], in [18] and in assay [19] was inactive.

Turning to `C=C(C)C(=O)OCCC(C)OC(=O)C(=C)C` (stereo not drawn), the compound was classed as inactive in assay [1], in assay [2], in assay [3], in [4], in assay [5] and in [6]. Moreover, the compound was classed as inactive in [7], in assay [8], in assay [9], in [10], in [11] and in assay [13]. Besides, the compound was classed as inactive in assay [14], in assay [15], in assay [16], in assay [18] and in assay [19]. Besides, the AC50 in assay [12] was 56.2 µM (active).

For `CCCOC(=O)CC`, the call in [1], in assay [2], in assay [3], in [4], in [5] and in [6] was inactive. Further, the result in assay [7], in assay [8], in assay [9], in assay [10], in assay [11] and in assay [12] was inactive. Besides, the result in assay [13], in assay [14], in [15], in assay [16], in assay [17] and in assay [18] was inactive. Besides, the result in [19] was inactive.

Consider `CCCCCCCCOC(=O)c1ccc(O)cc1`, for which the outcome in [1], in assay [2], in assay [3], in [4], in assay [5] and in assay [6] was inactive. For the same compound, the call in [7], in [8], in [9], in [11], in assay [15] and in [16] was inactive. Moreover, the result in [18] and in assay [19] was inactive. In assay [12], the AC50 is 13.4 µM (active).

For `CC(C)(CO)CO`, the outcome in [1], in assay [2], in assay [3], in assay [4], in [5] and in [6] was inactive. Moreover, the compound was called inactive in [7], in [8], in [9], in assay [11], in assay [12] and in [14]. For the same compound, the result in [15], in assay [16], in assay [18] and in assay [19] was inactive.
